This passage reports viability results from PubChem BioAssay AID818 (SRMLSC, 2007).

For orientation: viability means a read-out of living cells in per cent, often relative to untreated cells.

The whole screen tested about 140,000 compounds, of which about 2,100 (1.5%) were called active. This excerpt belongs to a sample that is enriched for actives. A number with no mark means an inactive call.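 How the source made its calls: active means viability at or under a set limit, the compound median less 4 SD (cut at about 6% in these data); inactive means the rest.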

This assay is described as follows: primary screen for growth suppressors in beta-catenin knockout HCT116 cells (colon tumor, human) (AID 818).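 Further: 0% = Hyamine 1622 control at 20 µM and 100% = untreated cell control.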 To be noted: CellTiter-Glo, 60 h, at 10 µM, hits give low values. On the technique in general: ATP-based viability assays read luminescence as a measure of living cells.
With `CC1CCN(c2ccc(C(=O)NCc3ccc4c(c3)OCO4)cc2[N+](=O)[O-])CC1`, the viability is 94.5%.
`Cc1nc(-c2ccc(NC(=O)c3cccs3)cc2)cs1`: the viability is 67%.
For the compound `COC(=O)c1c(NC(=O)CN2CCN(S(=O)(=O)c3ccccc3[N+](=O)[O-])CC2)sc2c1CCC(C)C2` (stereo unspecified), the viability is 90.5%.
For `COc1cccc2sc(Nc3nc(C)c(C(C)=O)s3)nc12`, the viability is 5.29% (active).
In the case of `Cc1ccc(S(=O)(=O)c2ccc(Cl)cc2)cc1S(=O)(=O)NC(C(=O)O)C(C)C` (stereo unspecified) it was 97.6%; in that of `CC(C)n1c(C(O)c2ccccc2)nc2ccccc21` (stereo unspecified), 110%.
In the case of `CCn1c(SCc2ccc(C)cc2)nnc1-c1nn(-c2ccccc2)ccc1=O` it was 103%; in that of `COc1ccc(NC(=S)NCc2cccs2)c(OC)c1`, 96%.
Regarding `CCOC(=O)c1c(C)[nH]c(=S)c(C#N)c1-c1ccccc1`, the viability was 101%.
With `COc1ccc(Cl)cc1-n1c(C)cc(C(=O)OCC(=O)N2CC(=O)Nc3ccccc32)c1C`, the viability is 69.3%.
Consider `O=C(COC(=O)/C=C/c1ccc(S(=O)(=O)N2CCCCCC2)cc1)NCc1ccccc1Cl`, for which the viability was 106%.
In the case of `Cc1cc(Nc2ccccc2)n(C(=O)c2ccc(N)cc2)n1` it was 85.7%.
In the case of `C=C1c2cc(CC)ccc2NC(=O)N1c1ccc(C)cc1` it was 98.3%; in that of `COc1ccc(C2=NN(C(=O)c3cccnc3)C(c3ccccc3)C2)cc1` (stereo unspecified), 100%; in that of `N#C/C(=C/c1ccc(N2CCCCC2)o1)C(=O)NCCc1c[nH]c2ccccc12`, 90.2%.
In the case of `CC(C[N+](C)(C)C)OC(N)=O` (stereo unspecified) it was 1.28% (active).
Regarding `Cc1cc(C)c2c(n1)sc1c(=O)n(-c3ccccc3)c(=O)[nH]c12`, the viability was 95.9%.
In the case of `Nc1nc(SCC(=O)NNc2c(Cl)cc(Cl)cc2Cl)n[nH]1`, the viability was 98.6%.
In the case of `CSCCC(Nc1ccc(S(=O)(=O)N2CCOCC2)cc1[N+](=O)[O-])C(=O)OCC(=O)N(C(C)C)C(C)C` (stereo unspecified) it was 92.2%; in that of `COc1ccc(CC(=O)Nc2ccc(C(=O)NC(C)(C)C)cc2)cc1`, 84.5%.
In the case of `Cc1ccc(C(=O)N/C(=C/c2cccnc2)C(=O)O)cc1` it was 87.7%.
In the case of `O=C(CN1C(=O)C2C3CCC(C3)C2C1=O)Oc1ccc2ccccc2c1` (stereo unspecified) it was 85.5%; in that of `O=C(Nc1ccc(CSc2ccccc2)cc1)c1ccc(CN2CCOCC2)cc1`, 12.2%.
Regarding `Cc1nc(N2CCCC2C(=O)O)c2oc3ccccc3c2n1` (stereo unspecified), the viability is 95.6%.
In the case of `Cc1ccc(/C=N/NC(=O)COc2ccccc2-c2ccccc2)cc1` it was 13.9%; in that of `CCc1ccc2c(c1)C1(NN=C(c3ccccc3)S1)C(=O)N2` (stereo unspecified), 4.17% (active); in that of `CCCOC(=O)c1c(NC(=O)c2cnn3c2NC(c2ccccc2)CC3C(F)(F)F)sc2c1CCCC2` (stereo unspecified), 61%.
As to `Nc1c(C(=O)NCc2ccccc2)nnn1Cc1cccc(Cl)c1`, the viability was 25.6%.
In the case of `Cc1nc2ccccc2cc1O` it was 92.2%; in that of `CCc1ccc(NC2Nc3cc(C)nn3S2)cc1` (stereo unspecified), 95.4%; in that of `COc1ccccc1-n1nnnc1S(=O)(=O)Cc1ccc(Cl)cc1`, 2.91% (active).
For the compound `O=C(Nc1cccc(F)c1)c1coc(=O)c(Br)c1`, the viability was 45%.
With `COC(=O)Cc1ccc(NC(=S)NCc2ccc(Cl)cc2)cc1`, the viability was 84.8%.
`CCOC(=O)c1cnc(-n2nc(C)cc2C)nc1NNc1cc(C)nc(-c2ccccc2)n1`: the viability was 3.41% (active).
For the compound `CCCCN(CC)C(=O)c1ccccc1Oc1ccccc1`, the viability is 85.8%.
In the case of `CSCCC(NC(=O)COc1ccccc1)C(=O)Nc1ccc(C)cc1` (stereo unspecified) it was 99.2%.
